# In the library only some 9.4% were active in any assay of this set; here they are far more common.
# NPC1 prom act = qHTS Assay for NPC1 Promoter Activators; Huh7 NPC1 promoter luciferase reporter, 24 h; Potency, µM (doses to about 9.22 µM), usual class: activators; hit rate 2.4% among 320,000; AID 485313, 2010; further: nearly all actives have a fitted effect of over 60% in size
#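 Luminescence read-out of NPC1 promoter-driven luciferase in stably transfected Huh7 cells; compounds delivered in DMSO and left 24 h at 37C, 5% CO2, qHTS titration format.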
# SMN2 splice up = qHTS Assay for Enhancers of SMN2 Splice Variant Expression | HEK293 SMN2-luciferase splicing reporter, luminescence, 30-36 h | Potency, µM (series often up to 46.1 µM), usual class: activators | hit rate 2.8% among 210,000; further: nearly all actives have a fitted effect of over 55% in size
#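 HEK293 cells carry an SMN2 minigene-luciferase reporter in which exon 7 inclusion puts luciferase in frame. Cells were seeded at 2000 cells/well, attached for 10-12 hours, then exposed to compounds for 30-36 hours at 37C before ONE-Glo luminescence.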
# ELG1 genotox = qHTS screen for small molecules that induce genotoxicity in human embryonic kidney (HEK293T) cells expressing luciferase-tagged ELG1. HEK293T ELG1-luciferase reporter, luminescence, 16 h. Potency, µM (highest dose often 46 µM), usual class: activators. hit rate 1.3% among 330,000; further: nearly all actives have a fitted effect of over 60% in size
#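 ELG1-luciferase HEK293T cells, 2,000/well; compound pinned in; 16 hr, 37 °C, 5% CO2; ONE-Glo, 30 min RT; luminescence on CCD imager.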
# FLuc counter = qHTS profiling assay for firefly luciferase inhibitor/activator using purifed enzyme and Km concentrations of substrates (counterscreen for miR-21 project); Luciferin 4-monooxygenase (Photinus pyralis), P08659; purified FLuc, Km substrates, luminescence inhibition; Potency, µM (series often up to 57.5 µM), most hits filed as inhibitors; hit rate 6.9% among 360,000; further: nearly all actives have a fitted effect of over 55% in size
# Target sequence (P08659 whole entry, looked up): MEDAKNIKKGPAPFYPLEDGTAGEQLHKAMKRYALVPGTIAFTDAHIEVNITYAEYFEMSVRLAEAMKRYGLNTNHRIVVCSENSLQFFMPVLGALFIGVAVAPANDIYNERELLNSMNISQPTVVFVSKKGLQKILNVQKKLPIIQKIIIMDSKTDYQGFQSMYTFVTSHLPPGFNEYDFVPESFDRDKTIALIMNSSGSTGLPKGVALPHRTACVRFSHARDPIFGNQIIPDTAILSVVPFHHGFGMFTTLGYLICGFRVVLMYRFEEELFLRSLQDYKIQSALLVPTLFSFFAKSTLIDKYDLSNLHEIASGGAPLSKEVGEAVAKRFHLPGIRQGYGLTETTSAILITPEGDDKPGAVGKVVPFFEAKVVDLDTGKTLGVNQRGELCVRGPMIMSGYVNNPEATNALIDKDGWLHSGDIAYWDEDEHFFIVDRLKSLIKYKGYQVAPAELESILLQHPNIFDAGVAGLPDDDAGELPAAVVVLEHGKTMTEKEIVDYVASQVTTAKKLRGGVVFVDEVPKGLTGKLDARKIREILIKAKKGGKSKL
#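 Purified P. pyralis luciferase (10nM final) with 10uM D-luciferin and 10uM ATP (Km levels) in 50mM Tris acetate pH 7.5, 10mM Mg acetate, 0.01% Tween-20, 0.05% BSA; qHTS 6-point titration, ~60 µM downward; luminescence read.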
# ELG1 DNA repair = qHTS screen for small molecules that inhibit ELG1-dependent DNA repair in human embryonic kidney (HEK293T) cells expressing luciferase-tagged ELG1 | HEK293T ELG1-luciferase reporter, luminescence, 16 h; DNA damage induced by 5-fluorouridine | Potency, µM (series often up to 46.1 µM), actives largely listed as inhibitors | hit rate 2.3% among 330,000; further: nearly all actives have a fitted effect of over 55% in size
#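 Quantitative HTS, concentration-response format. 2,000 cells/well co-treated with 5-fluorouridine and compound, 16 hr in 5% CO2 at 37 °C; ONE-Glo luminescence read after 30 min.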
# Rab9 promoter act = qHTS Assay for Rab9 Promoter Activators. Potency, µM (top dose mostly 9.22 µM), hits mostly activators. Huh7 Rab9 promoter-luciferase reporter, luminescence, 24 h. hit rate 2.8% among 320,000; further: nearly all actives have a fitted effect of over 60% in size
#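 Luminescence from Amplite-detected luciferase (10 minutes, ambient) reports Rab9 promoter activation. Before that, stable Rab9-luciferase Huh7 cells (1500/well, reduced-serum OP-MEM I plus 10% FBS) were exposed to compound for 24 hours at 37C.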
# Hits are given with their value; i = inactive; ? = inconclusive; nt = no result shown; [ ] = remark or other dose. The call rests on the fitted dose curve; in most records, active means well fitted curve in the direction sought with a large enough effect; inconclusive means small, poorly fitted or top-dose-only effect, or another doubt; inactive means no such curve, though single readings can be large; an effect the other way counts as inactive or inconclusive.
SMILES,NPC1 prom act,SMN2 splice up,ELG1 genotox,FLuc counter,ELG1 DNA repair,Rab9 promoter act
CCOc1ccccc1CNC(=O)c1ccc2c(c1)sc1nc(-c3cccc(OC)c3)cn12,nt,nt,nt,i,nt,nt
O=C(Nc1nc(-c2ccc([N+](=O)[O-])cc2)cs1)c1c(F)cccc1F,i,i,i,i,i,i
CCCCCCCCCCCCCCC1CO1 (stereo not drawn),nt,i,nt,nt,nt,nt
CC(=O)c1cccc(NC(=O)C(=O)c2cn(CC(=O)N3CCCCC3)c3ccccc23)c1,i,i,i,8.49µM,?,i
c1ccc(-c2nc3c(ccc4ccccc43)[nH]2)nc1,2.8µM,14µM,i,3.8µM,?,?
CCOc1ccccc1NS(=O)(=O)c1c(C)nc2sccn2c1=O,nt,nt,nt,i,nt,nt
O=C(C=C=Nc1ccccc1)C(=O)N=C=Cc1ccccc1,i,nt,?,4.78µM,i,i
C/C(=N/OC(=O)c1ccc(C(F)(F)F)cc1)c1oc(C)nc1C,i,nt,i,12µM,i,i
Brc1ccc(N=Nc2ccc3ccccc3n2)cc1,?,nt,?,0.0213µM,?,?
NS(=O)(=O)c1ccc(NC(=O)COC(=O)C2CCCCC2)cc1,i,i,i,?,i,i
O=C(N/N=C/C1CCCCC1)c1ccccn1,i,i,?,13.5µM,?,i
O=C(CC1Nc2ccccc2NC1=O)NCCc1ccccc1 (stereo not drawn),i,i,i,i,i,i
O=C(O)CCCC/C=C\C[C@@H](O)/C=C/C=C/C=C\[C@@H](O)CCCC(=O)O,nt,i,nt,nt,nt,nt
O=C(c1cc(-c2ccncc2)nc2ccccc12)N1CCN(c2ccc(N3CCOCC3)nn2)CC1,i,i,i,i,i,i
N[C@@H](CO)C(=O)NNCc1ccc(O)c(O)c1O,nt,i,nt,nt,nt,nt
Cc1ccc(-c2nc(C)c(CCNS(=O)(=O)c3ccc(F)c(C(F)(F)F)c3)s2)cc1,nt,nt,nt,i,nt,nt
O=C(/C=C/c1cnc2ccccc2n1)NC12CC3CC(CC(C3)C1)C2,3.5µM,10µM,?,1.7µM,?,3.2µM
Cc1cc(NC(=O)CSc2nc3c(sc4ccccc43)c(=O)n2CCCN2CCOCC2)n[nH]1,i,35µM,i,i,?,i
CCCC(=O)Nc1ccc(C(=O)COC(=O)C2CC2C)cc1 (stereo not drawn),2µM,nt,i,1.7µM,?,1.4µM
COc1ccc(Br)cc1CN(C)C(C)C(=O)Nc1cccc(C(C)=O)c1 (stereo not drawn),i,i,i,i,26µM,i
Cc1ccc2c(=O)cc(C(=O)NCCc3ccc(S(N)(=O)=O)cc3)oc2c1,i,nt,i,i,9.2µM,i
COc1ccc(-c2ccc(CCC(=O)O)o2)cc1,i,nt,i,5.36µM,?,i
CCN(C(=O)c1cc2c(=O)oc3ccc(C)cc3c2s1)c1ccccc1F,nt,i,nt,i,nt,nt
Cc1oc(C)c2c(=O)cc(-c3ccc4c(c3)OCO4)cc(OC(=O)c3ccccc3Br)c12,nt,i,nt,i,nt,nt
COc1ccc(NC(=O)COc2ccccc2C#N)c(S(=O)(=O)N2CCCCC2)c1,i,i,i,i,21µM,i
SMILES,NPC1 prom act,SMN2 splice up,ELG1 genotox,FLuc counter,ELG1 DNA repair,Rab9 promoter act
Cc1ccc(CNc2ccc3c(c2)nc(C)n3C)cc1,0.56µM,nt,2.1µM,4.3µM,?,0.63µM
COc1ccc(CN2CCN(C(=O)c3cccc4ccccc34)CC2)cc1OC,i,nt,i,i,12µM,i
O=C(NC1CC1)c1cc(-c2ccco2)nc2ccccc12,i,nt,i,i,i,i
Cc1cccc(N2CCN(C(=O)Cn3ncc4c3-c3cc(C)ccc3OC4)CC2C)c1 (stereo not drawn),nt,i,nt,i,nt,nt
Cc1nn(CC(=O)N2CCC(C)CC2)c(=O)c2cc3occc3n12,nt,i,nt,i,nt,nt
CN(C)C(=O)c1cc(-c2ccccc2)no1,i,?,?,?,?,?
CCOc1ccc(C(=O)Nc2ccc(C(=O)OCc3cc(=O)n4c(C)csc4n3)cc2)cc1,nt,nt,nt,i,nt,nt
CCOC(=O)c1ccc(NC(=O)c2ccc(CN3C(=O)CCn4nc(C)cc43)cc2)cc1,nt,nt,nt,i,nt,nt
CC(=O)N1CCc2c(sc3c2c(=O)n(-c2ccccc2Cl)c(=O)n3C)C1,nt,nt,nt,i,nt,nt
COCCn1c(C)cc(C2=NNC(=Nc3ccccc3)SC2)c1C,0.35µM,?,?,0.76µM,?,0.4µM
O=C(c1cc(-c2ccncc2)nc2ccccc12)N1CCN(c2ccccn2)CC1,i,i,i,?,?,i
CCCCn1c(Oc2ccc(C(=O)OC)cc2)nc2c1c(=O)n(C)c(=O)n2C,i,i,i,i,21µM,i
COc1ccc(C(=O)Nc2nnc(-c3ccco3)s2)cc1,0.45µM,1.4µM,?,0.48µM,?,0.32µM
CC1=NN2C(=N)/C(=C\c3cc(C)n(-c4ccccc4)c3C)C(=O)N=C2S1,i,i,i,4.8µM,i,i
COc1ccc(C(=O)CSc2ccc(-c3ccc(C)cc3)nn2)cc1,i,14µM,i,11µM,?,i
Cc1nn(-c2ccc(N3CCCC3)nn2)c(C)c1CCC(=O)Nc1ccccc1,nt,nt,nt,i,nt,nt
COc1cc(C=C2C(=O)OC(C)(C)OC2=O)ccc1OCC(=O)Nc1ccccc1,i,i,?,10.7µM,?,i
COc1cc(/C=N/Nc2ccc(F)cc2F)cc(OC)c1O,i,i,i,17µM,?,i
C=CCOC(=O)c1sc(NC(=O)c2ccco2)nc1C,?,?,20.6µM,9.53µM,?,?
Cc1c(C(=O)OCC(=O)N2CCC(C)CC2)oc2ccccc12,i,nt,?,?,?,i
COc1cc2c(cc1NC(=O)c1ccccc1F)CCCC2,i,22µM,?,11µM,?,?
O=[N+]([O-])c1ccc(/C=N/Nc2ncc(-c3ccccc3)cn2)cc1,i,i,i,i,i,i
Cc1cc(SCC(=O)Nc2nsc(-c3ccc(C(C)(C)C)cc3)n2)nc2ccccc12,nt,14.1µM,nt,nt,nt,nt
C/C(=N\[N+](C)(C)C)c1ccc(C)c(C)c1,nt,i[9.22 µM],nt,nt,nt,nt
CC(C)c1ccc(NC(=S)NNC(=O)c2cccnc2)cc1,i,i,i,11µM,i,i
O=Cc1ccccc1OCCCOc1cccc2cccnc12,i,nt,i,13µM,i,i
Cc1c(NC(=O)c2ccc3c(c2)C(=O)N(Cc2ccco2)C3=O)cccc1C(=O)O,i,i,i,15µM,i,i
CCOc1ccc(NC(=O)C2CCCN(S(=O)(=O)c3cccc4nonc34)C2)cc1 (stereo not drawn),nt,i,nt,i,nt,nt
